# Screening results (PubChem)
# RECQ1 helicase: blocks DNA unwinding by human RECQ1; P46063; RECQ1 DNA unwinding, red fluorescence kinetic read; Potency, µM (titrated, usually from 57.3 µM), for the others: at the top dose activity, negative = inhibition, hits mostly inhibitors; 240,000 tested, 0.54% active; AID 2549;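 also: plate controls were vehicle for no effect and no enzyme for full effect; nearly all actives have a fitted effect of over 30% in size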
#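 RECQ1T1 50 nM; forked duplex (20 bp + 30-nt ss tails) 200 nM, ATP 2 mM final; pH 8.0, 2 mM MgCl2, 2.5 ug/ml poly(dI-dC); 15 min compound preincubation; discontinuous kinetic read over 2 h at RT.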
# WRN helicase inh: inhibitors of human WRN helicase; Potency, µM (top dose mostly 114 µM), without a hit: at the highest dose activity change, negative = inhibition, actives largely listed as inhibitors; 360,000 tested, 0.46% active; WRN helicase unwinding, fluorescent forked duplex, kinetic; Q14191; also: % is scaled to controls: 0 for no effect and ±100 for the full control effect; nearly all actives have a fitted effect of over 55% in size
#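 Fluorescence dequenching readout, ex 525 nm/em 598 nm, kinetic mode: forked duplex DNA (100 nM final) with adjacent fluorophore and quencher unwound by WRN (20 nM final) with 2 mM ATP. Compound preincubation 15 min, room temperature.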
# APE1 inh: blocks human APE1 abasic DNA cleavage. P27695. recombinant APE1, TAMRA/BHQ-2 abasic DNA cleavage fluorescence. Potency, µM (doses to about 65.8 µM), for the others: at the highest dose activity change, negative = inhibition, actives largely listed as inhibitors. 350,000 tested, 0.35% active;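 also: plate controls were vehicle for no effect and reference inhibitor for full effect; nearly all actives have a fitted effect of over 55% in size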
#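 APE1 at 0.75 nM preincubated 15 min at room temperature with compound. Reaction then started with 50 nM double-stranded THF-abasic substrate labelled with TAMRA/BHQ-2, and 525/598 nm fluorescence read kinetically. Activity taken as third-minus-first read difference, normalized to DMSO and NSC13755 controls.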
# BLM inh: inhibitors of human Bloom syndrome helicase BLM. P54132. recombinant BLM DNA unwinding, fluorescence dequenching. 350,000 tested, 0.2% active. AID 2528. Potency, µM (doses to about 56.1 µM), inactives show at the top dose activity change, negative = inhibition, usual class: inhibitors;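 also: plate controls were vehicle for no effect and no enzyme for full effect; nearly all actives have a fitted effect of over 35% in size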
# Target sequence (P54132 whole entry, looked up): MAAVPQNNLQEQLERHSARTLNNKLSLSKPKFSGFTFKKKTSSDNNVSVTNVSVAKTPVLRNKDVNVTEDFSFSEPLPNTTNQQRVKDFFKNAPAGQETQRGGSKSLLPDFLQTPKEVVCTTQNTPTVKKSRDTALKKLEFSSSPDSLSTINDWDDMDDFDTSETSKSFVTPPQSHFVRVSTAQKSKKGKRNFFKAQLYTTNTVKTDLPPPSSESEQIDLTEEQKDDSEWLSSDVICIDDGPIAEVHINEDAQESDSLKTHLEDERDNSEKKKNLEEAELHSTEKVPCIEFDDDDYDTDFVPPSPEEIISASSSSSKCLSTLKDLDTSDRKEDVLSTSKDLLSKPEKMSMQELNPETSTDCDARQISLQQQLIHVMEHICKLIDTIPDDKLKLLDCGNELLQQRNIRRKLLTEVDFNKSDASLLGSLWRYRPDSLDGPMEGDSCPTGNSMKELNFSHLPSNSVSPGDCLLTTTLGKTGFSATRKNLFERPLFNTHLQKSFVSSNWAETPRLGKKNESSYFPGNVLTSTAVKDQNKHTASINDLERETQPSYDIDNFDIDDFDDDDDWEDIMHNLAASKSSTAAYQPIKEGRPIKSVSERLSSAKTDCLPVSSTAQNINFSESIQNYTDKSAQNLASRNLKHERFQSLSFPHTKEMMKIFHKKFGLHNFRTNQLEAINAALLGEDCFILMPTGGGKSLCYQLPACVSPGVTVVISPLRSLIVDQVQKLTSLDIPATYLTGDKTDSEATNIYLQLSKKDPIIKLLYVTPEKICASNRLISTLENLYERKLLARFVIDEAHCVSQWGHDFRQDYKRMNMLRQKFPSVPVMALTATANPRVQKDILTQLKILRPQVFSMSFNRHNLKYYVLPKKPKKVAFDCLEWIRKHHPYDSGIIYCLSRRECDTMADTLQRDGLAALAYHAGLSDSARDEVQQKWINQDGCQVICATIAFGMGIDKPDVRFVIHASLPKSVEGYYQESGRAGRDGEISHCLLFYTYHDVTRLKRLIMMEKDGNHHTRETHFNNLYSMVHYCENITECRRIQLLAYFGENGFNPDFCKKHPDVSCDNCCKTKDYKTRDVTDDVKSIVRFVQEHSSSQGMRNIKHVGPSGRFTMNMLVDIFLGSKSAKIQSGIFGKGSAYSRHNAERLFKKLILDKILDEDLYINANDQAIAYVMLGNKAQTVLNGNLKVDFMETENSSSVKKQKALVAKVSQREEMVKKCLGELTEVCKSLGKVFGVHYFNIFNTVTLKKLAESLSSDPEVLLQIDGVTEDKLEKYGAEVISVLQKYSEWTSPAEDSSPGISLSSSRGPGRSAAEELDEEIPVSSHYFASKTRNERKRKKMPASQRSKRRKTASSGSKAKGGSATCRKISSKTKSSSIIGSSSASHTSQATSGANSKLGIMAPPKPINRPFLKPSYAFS
# ERG Ets-DNA blk: ERG Ets/DNA interaction inhibition | fluorescence polarization, His-ERG Ets domain / labelled DNA | Potency, µM (titrated, usually from 76.9 µM), inactives show at the highest dose FP activity, negative = inhibition, usual class: inhibitors | 370,000 tested, 0.028% active | AID 624246; active = well fitted inhibition curve with a large enough effect in the polarisation, with a control signal flat; inconclusive = small, poorly fitted or top-dose-only effect, or effect the other way, or a change in a side signal; inactive = no such curve, though single readings can be large or run the other way; the % refers to the polarisation;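 also: polarization taken with two DNA probes labelled with fluorescein and Texas red; % of control where 0% means no effect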
#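 His-tagged ERG Ets domain (1 uM in the protein solution; 300mM KCl, 50mM Tris-HCl, 1mM EDTA, 1mM DTT, pH 7.5) received compound, then a probe mix of 5 nM fluorescein-DNA and 100nM Texas-615-DNA. Fluorescence polarization was read for both dyes.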
# KAT2A inh: inhibitors of human GCN5L2 histone acetyltransferase | Q92830 | AID 504327 | 390,000 tested, 0.21% active | Potency, µM (doses to about 58.9 µM), for the others: top-dose activity change, negative = inhibition, most hits filed as inhibitors | GCN5L2 HAT assay, ThioGlo1 CoA-SH fluorescence; also: % is scaled to controls: 0 for no effect and ±100 for the full control effect
#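 GCN5L2 (20nM final) in 50mM HEPES, 0.1mM EDTA pH 7.5, 0.01% Tween-20 was preincubated 15 min at room temperature with compound, then given ThioGlo1 (50uM), H3(1-25) peptide (75uM) and acetyl-CoA (70uM); CoA-thiol fluorescence (Ex340/Em540) was read at 0 and 20 min.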
# Starred values were filed as active, the others as inactive; i = inactive; ? = inconclusive; / = no result given; ! = a repeat was not active; [ ] = remark or other dose. In the library only some 0.88% were active in any assay of this set; here they are far more common. Unless noted, calls follow the shape of the dose curve; as a rule, active = well fitted curve in the direction sought with a large enough effect; inconclusive = small, poorly fitted or top-dose-only effect, or another doubt; inactive = no such curve, though single readings can be large; an effect the other way counts as inactive or inconclusive. Potency is read from the fitted curve at half-maximal effect.
SMILES,RECQ1 helicase,WRN helicase inh,APE1 inh,BLM inh,ERG Ets-DNA blk,KAT2A inh
CC(C)(C)c1ccc(S(=O)(=O)/C=C\C#N)cc1,-10%,/,-1%,-6%,/,28µM*
Cc1ccc(NC(=O)CSc2nncn3c2cc2sccc23)cc1F,/,/,/,-15%,-5%,-2%
C=C1[C@@H]2CC[C@@H](C2)C1(C)C,/,/,-1%,/,/,/
CC(=O)OCC(NC(=O)C1CCCN1C(=O)OC(C)(C)C)C1OC(n2cc(F)c(=O)[nH]c2=O)C(OC(C)=O)C1OC(C)=O (centres undefined),i,/,-2%,1%,/,/
COc1ccc(NC(=O)CN(C)C(=O)c2cc3c(s2)CCC3)cc1,/,40µM*,1.9µM*,/,-15%,?
CC(C)N1CCc2nc(SCC(=O)Nc3cccc(F)c3)[nH]c(=O)c2C1,/,/,/,-1%,6%,-3%
CCOC(=O)C(=CNNc1cccc(Cl)c1)C(=O)OCC,0%,50µM*,2%,-16%,5%,-9%
N[C@@H](Cc1cc(I)c(Oc2ccc(O)c(I)c2)c(I)c1)C(=O)O,-3%,?,-4%,25µM*!,11%,?
CCC(=O)NC1=C(Cl)C(=O)C(NC(=O)CC)=C(Cl)C1=O,-8%,?,-1%,-12%,-23%,28µM*
OC1OC[C@H](O)[C@@H](O)[C@@H]1O (some centres undefined),1%,/,?,4%,/,0%
CN1\C(=C/C=C/C=C/C=[N+](C)C)C(C)(C)c2ccccc21,25µM*,4.2µM*,?,28µM*,/,11%
N=C1/C(=C\c2ccc(OC(=O)c3ccco3)cc2)C(=O)N=C2SC(N3CCCCC3)=NN12,/,-21%,-36%,-8%,-4%,-34%
Cc1ccccc1CSc1nnnn1-c1ccc(C(N)=O)cc1,/,-11%,3%,-3%,-2%,0%
CCc1ccc(/C=C2\CN(CC)Cc3c2nc2ccccc2c3C(=O)O)cc1,-4%,-1%,3%,-26%,9%,2µM*
CC(=O)OCCCNc1cc(SCc2ccco2)c2nonc2c1[N+](=O)[O-],?,22µM*,?,-17%,33%,35%
CNc1nc2c(c(=O)n(C)c(=O)n2C)n1CC(O)COc1ccc(OC)cc1 (centres undefined),/,/,/,-2%,-1%,-2%
COC(=O)C1=C(O)/C(=C\c2ccc(CNS(=O)(=O)c3ccc(Cl)cc3)o2)N=C1C,6%,?,4%,-17%,0%,-15%
CCN(CC)CCOc1ccc2c(c1)C(=NO)c1cc(OCCN(CC)CC)ccc1-2,31%,35µM*,-15%,-70%,/,-21%
COc1cc(/C=C2\C(=N)N3N=C(S(C)(=O)=O)SC3=NC2=O)ccc1OCCOc1ccccc1C,/,50µM*,?,-24%,1%,1%
Cc1ccc(S(=O)(=O)NNc2ccccc2)c(C)c1,0%,50µM*,7%,-4%,5%,?
Oc1c(Br)cc(/C=N/Nc2ccc(Cl)nn2)cc1Br,/,45µM*,31%,-7%,-9%,-1%
Oc1ccccc1/C=N/NC(=S)NC1CC2CCC1C2 (centres undefined),-8%,-16%,-4%,-13%,-1%,-7%
N[C@@H](CCC(=O)N[C@@H](CSN=O)C(=O)NCC(=O)O)C(=O)O,/,-7%,0%,/,-15%,-8%
CCOc1cc(/C=C2\SC(=S)N(NS(=O)(=O)c3ccc(C)cc3)C2=O)ccc1O,/,50µM*,/,/,4%,/
CCS(=O)(=O)C1=NN2C(=N)/C(=C\c3ccc(OC(=O)c4ccco4)c(Br)c3)C(=O)N=C2S1,/,/,-22%,-17%,/,-24%
Cc1nc2ccc(S(=O)(=O)N(CC(=O)Nc3ccc(F)cc3F)Cc3ccccc3)cc2s1,/,/,/,-4%,-5%,-8%
CCN=c1scc(C)n1/N=C/c1ccc(O)c(O)c1O,25µM*,22µM*,?,-19%,-11%,-6%
